For six molecules, outcome and AC50 results are on record in PubChem BioAssay (EPA / NIEHS).

Records with an inconclusive call do not appear. Activity calls are given as the source filed them. The calls were made as follows, unless noted: active = hit-call score of the fitted dose curve at least 0.9, where 1 is the maximum; inactive = score below 0.9.

Read-out in assay [1]: Monokine induced gamma interferon (MIG), CXCL9 (gene 4283)
In words: BSK_3C_MIG: BioMAP Diversity Plus: 3C Assay for Monokine induced gamma interferon (MIG) Biomarker Activity (AID 2283021). The note with it: primary human endothelial cells (HUVEC); actives raise or lower the signal. In outline:
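ELISA-measured MIG in dosed HUVEC 3C cultures at 24 h, analysed by bidirectional fitting with DMSO defining baseline activity.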

In assay [2] the target is human Vitamin D Receptor (VDR), VDR (gene 7421) (UniProt P11473). In words: ATG_VDR_TRANS: Attagene TRANS-FACTORIAL HepG2 Assay for human Vitamin D Receptor (VDR) (AID 2283022; active = hit-call score of the fitted dose curve at least 0.9, where 1 is the maximum). In a few lines:
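Multiplexed TRANS reporter in HepG2; 24 h treatment; reporter mRNA by RT-PCR plus capillary electrophoresis; upregulation scored relative to DMSO.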

A short description of assay [3]: BSK_3C_SRB: Viability Assessment in the BioMAP Diversity Plus: 3C Assay (AID 2283023).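 Also: cells read 24 h after compound dosing; fitted both ways against DMSO so a hit may be signal rise or drop.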 The note with it: primary human endothelial cells (HUVEC). In a few lines: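 Overt cytotoxicity is gauged in parallel confluent HUVEC cultures by SRB total-protein staining at the time of biomarker measurement, 24 h after dosing. Gain or loss of signal is fitted versus DMSO.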

Read-out in assay [4]: Matrix Metallopeptidase 1 (MMP1), MMP1 (gene 4312)
The experiment in a line: BSK_BE3C_MMP1: BioMAP Diversity Plus: BE3C Assay for Matrix Metallopeptidase 1 (MMP1) Biomarker Activity (AID 2283024). The note with it: primary human bronchial epithelial cells; actives raise or lower the signal. In a few lines: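 In this multiplexed primary-cell system, human bronchial epithelium received chemicals for 24 h before an ELISA for MMP1. Values reflect bidirectional fits normalised to the DMSO baseline.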

Assay [5] is described as follows: BSK_3C_Vis: BioMAP Diversity Plus: 3C Assay for Morphology Visualization (AID 2283025).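 Also: fitted both ways so gain or loss versus DMSO counts.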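 As to AC50: light microscopy image of cell morphology used as background control.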 The note with it: primary human endothelial cells (HUVEC). In a few lines: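 Light-microscopy morphology readout, 24 h exposure, human primary umbilical vein endothelium; analysed relative to DMSO with bidirectional fitting.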
Read-out in assay [6]: Pselectin, SELP (gene 6403)
In words: BSK_4H_Pselectin: BioMAP Diversity Plus: 4H Assay for Pselectin Biomarker Activity (AID 2283026). Particulars: primary human endothelial cells (HUVEC); actives raise or lower the signal. In a few lines: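 Bidirectional fits against DMSO gave the endpoint. Cells: primary human umbilical vein endothelium, chemical-treated for 24 h before ELISA detection of P-selectin.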

A short description of assay [7]: BSK_4H_SRB: Viability Assessment in the BioMAP Diversity Plus: 4H Assay (AID 2283027).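 Also: cells exposed to compound for 24 h before staining.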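 As to AC50: curves fitted both ways versus DMSO so AC50 may be loss or gain.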 The note with it: primary human endothelial cells (HUVEC). In a few lines: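 HUVEC, 24 h post-dose; 10% TCA fix, 0.1% SRB stain, A560 nm. Total protein = overt cytotoxicity, parallel to biomarker read. Bidirectional fit vs DMSO baseline.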
A short description of assay [8]: BSK_BE3C_SRB: Viability Assessment in the BioMAP Diversity Plus: BE3C Assay (AID 2283028). Particulars: primary human bronchial epithelial cells. In outline: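 SRB total-protein staining (0.1%, after TCA fixation) of chemically dosed human bronchial epithelial primary cells at 24 h; DMSO serves as the negative control for bidirectional curve fitting.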
Read-out in assay [9]: Thrombomodulin, THBD (gene 7056)
In words: BSK_3C_Thrombomodulin: BioMAP Diversity Plus: 3C Assay for Thrombomodulin Biomarker Activity (AID 2283029). The note with it: primary human endothelial cells (HUVEC); actives raise or lower the signal. In a few lines:
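In a multiplexed primary-cell system, human umbilical vein endothelium received chemical and was assayed 24 h later for thrombomodulin by ELISA. Parallel cultures were SRB-stained (0.1% SRB after 10% TCA fixation, read at 560 nm) to flag cytotoxicity.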

Read-out in assay [10]: Urokinase-type plasminogen activator receptor (uPAR), PLAUR (gene 5329)
The experiment in a line: BSK_4H_uPAR: BioMAP Diversity Plus: 4H Assay for Urokinase-type plasminogen activator receptor (uPAR) Biomarker Activity (AID 2283030). The note with it: primary human endothelial cells (HUVEC); actives raise or lower the signal. In outline:
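Endpoint derived via bidirectional curve fitting against DMSO baseline; readout was ELISA detection of uPAR on umbilical vein endothelial cells at 24 h post-treatment, with SRB-stained parallel cultures assessing cytotoxicity.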

Read-out in assay [11]: Vascular endothelial growth factor receptor 2 (Homo sapiens) (UniProt P35968)
In words: BSK_4H_VEGFRII: BioMAP Diversity Plus: 4H Assay for Vascular endothelial growth factor receptor 2 (VEGFR2) Biomarker Activity (AID 2283031). The note with it: primary human endothelial cells (HUVEC); actives raise or lower the signal. In outline: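 In this multiplexed HUVEC system, biomarker ELISA was performed after 24 h chemical exposure. Parallel SRB staining (TCA fixation, 560 nm) tracked cytotoxicity; DMSO served as baseline.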

Read-out in assay [12]: Human Leukocyte Antigen - DR isotype (HLADR), HLA-DRA (gene 3122)
The experiment in a line: BSK_BE3C_HLADR: BioMAP Diversity Plus: BE3C Assay for Human Leukocyte Antigen - DR isotype (HLADR) Biomarker Activity (AID 2283032). The note with it: primary human bronchial epithelial cells; actives raise or lower the signal. In outline:
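BioMAP BE3C format: human bronchial epithelium, 24 h compound treatment, ELISA detection of HLA-DR, with bidirectional analysis relative to DMSO.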

Read-out in assay [13]: Vascular cell adhesion molecule 1 (VCAM1), VCAM1 (gene 7412)
The experiment in a line: BSK_4H_VCAM1: BioMAP Diversity Plus: 4H Assay for Vascular cell adhesion molecule 1 (VCAM1) Biomarker Activity (AID 2283033).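 As to outcome: cell-surface VCAM-1 protein measured by ELISA.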 Particulars: primary human endothelial cells (HUVEC); actives raise or lower the signal. In outline: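 In this human endothelial (HUVEC) system, biomarker ELISA was run 24 h after compound addition, and total protein in parallel wells was assessed by SRB at 560 nm; DMSO served as negative control.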

Read-out in assay [14]: Interferon-gamma inducible Protein 10 (IP10), CXCL10 (gene 3627)
The experiment in a line: BSK_BE3C_IP10: BioMAP Diversity Plus: BE3C Assay for Interferon-gamma inducible Protein 10 (IP10) Biomarker Activity (AID 2283034). The note with it: primary human bronchial epithelial cells; actives raise or lower the signal. In outline:
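BE3C cells (human bronchial epithelial, primary); 24 h exposure; ELISA for IP-10; DMSO-referenced bidirectional fit.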

Read-out in assay [15]: Monokine induced gamma interferon (MIG), CXCL9 (gene 4283)
The experiment in a line: BSK_BE3C_MIG: BioMAP Diversity Plus: BE3C Assay for Monokine induced gamma interferon (MIG) Biomarker Activity (AID 2283035).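 Also: MIG protein measured by ELISA in BE3C cultures after 24 h of dosing.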 The note with it: primary human bronchial epithelial cells; actives raise or lower the signal. In outline: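 Dose cells (human primary bronchial epithelial), incubate 24 h, quantify MIG by ELISA, then fit concentration–response in both directions relative to DMSO control.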

Read-out in assay [16]: Transforming growth factor beta 1 (TGFb1), TGFB1 (gene 7040)
The experiment in a line: BSK_BE3C_TGFb1: BioMAP Diversity Plus: BE3C Assay for Transforming growth factor beta 1 (TGFb1) Biomarker Activity (AID 2283036;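 also: TGF-b1 protein level measured by ELISA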). Particulars: primary human bronchial epithelial cells; actives raise or lower the signal. In outline: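 TGF-b1 measured via ELISA, 24 h after chemical dosing of human bronchial epithelial cells (BE3C). Overt cytotoxicity assessed in parallel by SRB (0.1%, TCA-fixed, 560 nm); analysis bidirectional relative to DMSO.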

Read-out in assay [17]: Plasminogen activator inhibitor-1 (PAI1), SERPINE1 (gene 5054)
The experiment in a line: BSK_BE3C_PAI1: BioMAP Diversity Plus: BE3C Assay for Plasminogen activator inhibitor-1 (PAI1) Biomarker Activity (AID 2283037). The note with it: primary human bronchial epithelial cells; actives raise or lower the signal. In outline: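 In this multiplexed primary-cell system, bronchial epithelial cells receive test chemical and are sampled at 24 h. PAI-1 is read by ELISA, with DMSO serving as negative control for bidirectional fitting.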

Read-out in assay [18]: urokinase plasminogen activator (uPA), PLAU (gene 5328)
In words: BSK_BE3C_uPA: BioMAP Diversity Plus: BE3C Assay for urokinase plasminogen activator (uPA) Biomarker Activity (AID 2283038).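 As to outcome: uPA protein level quantified by ELISA in cell cultures; uPA read one day after compound addition.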 Particulars: primary human bronchial epithelial cells; actives raise or lower the signal. In a few lines:
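Using confluent primary human lung bronchial epithelial cultures, we dosed chemicals, waited 24 h, then ran a uPA ELISA, fitting bidirectionally against DMSO.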

Read-out in assay [19]: Urokinase-type plasminogen activator receptor (uPAR), PLAUR (gene 5329)
The experiment in a line: BSK_BE3C_uPAR: BioMAP Diversity Plus: BE3C Assay for Urokinase-type plasminogen activator receptor (uPAR) Biomarker Activity (AID 2283039).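 Also: uPAR protein level measured by ELISA on the cells; cells exposed to compound for one day before measurement.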 Particulars: primary human bronchial epithelial cells; actives raise or lower the signal. In a few lines: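 Chemically treated human bronchial epithelial cells (lung primary) are assayed for uPAR by ELISA after 24 h, with data fitted in both directions using DMSO as negative control.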

Read-out in assay [20]: Interleukin-6 (IL6), IL6 (gene 3569)
The experiment in a line: BSK_CASM3C_IL6: BioMAP Diversity Plus: CASM3C Assay for Interleukin-6 (IL6) Biomarker Activity for (AID 2283040). The note with it: primary human coronary artery smooth muscle cells; actives raise or lower the signal.

human Vitamin D Receptor (VDR), VDR (gene 7421), sequence (P11473 whole entry, looked up): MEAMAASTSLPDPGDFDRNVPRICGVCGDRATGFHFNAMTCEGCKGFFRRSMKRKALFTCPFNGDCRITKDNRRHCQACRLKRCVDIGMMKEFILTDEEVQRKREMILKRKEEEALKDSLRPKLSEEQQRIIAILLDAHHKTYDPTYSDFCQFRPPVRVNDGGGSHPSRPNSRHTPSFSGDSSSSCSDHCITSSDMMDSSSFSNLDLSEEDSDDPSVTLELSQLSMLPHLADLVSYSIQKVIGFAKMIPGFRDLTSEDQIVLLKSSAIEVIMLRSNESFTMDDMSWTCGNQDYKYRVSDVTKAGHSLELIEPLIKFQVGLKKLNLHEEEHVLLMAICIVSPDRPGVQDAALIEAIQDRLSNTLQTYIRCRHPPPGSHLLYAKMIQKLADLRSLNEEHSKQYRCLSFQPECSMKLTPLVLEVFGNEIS

On to `COC(=O)c1ccc(C)cc1`, for which the outcome in assay [1], in assay [2], in assay [3], in [4], in [5] and in assay [6] was inactive. Besides, the result in assay [7], in assay [8], in assay [9], in assay [10], in assay [11] and in assay [12] was inactive. The result in [13], in [14], in [15], in assay [16], in assay [17] and in assay [18] was inactive. In addition, the result in assay [19] and in assay [20] was inactive.
Take `CC(=O)Nc1ccccc1O`: the outcome in [1], in assay [2], in assay [3], in assay [4], in assay [5] and in assay [6] was inactive. In addition, the result in assay [7], in assay [8], in [9], in assay [10], in [11] and in [12] was inactive. The result in assay [13], in [14], in assay [15], in assay [16], in [17] and in [18] was inactive. Further, the outcome in assay [19] and in assay [20] was inactive.
Turning to `C=C[Si](OCC)(OCC)OCC`, the outcome in [1], in assay [2], in assay [3], in [4], in assay [5] and in assay [6] was inactive. Also, the result in [7], in assay [8], in assay [9], in assay [10], in assay [11] and in assay [12] was inactive. The result in assay [13], in assay [14], in assay [15], in assay [16], in assay [17] and in assay [18] was inactive. Also, the result in [19] and in [20] was inactive.
In general, AC50 refers to the concentration at which the activity in the assay is half-maximal. On to `CC1COc2ccccc2N1C(=O)C(Cl)Cl` (centres undefined), for which the result in [1], in assay [2], in [8], in assay [9], in [10] and in assay [11] was inactive. For the same molecule, the outcome in [15], in assay [16] and in [19] was inactive. For the same molecule, the AC50 in [3] was 7.57 µM (active); in [5], 5.21 µM (active); in assay [6], 4.69 µM (active); in assay [7], 2.79 µM (active); in assay [12], 7.78 µM (active); in assay [13], 8.19 µM (active). Besides, the AC50 was 12.2 µM (active) in assay [14], 3.97 µM (active) in [17], 16 nM (active) in [18] and 8.9 µM (active) in assay [20].
Consider `CNC[C@H](O)c1cccc(O)c1`, for which the outcome in assay [1], in assay [2], in [3], in assay [4], in assay [5] and in [6] was inactive. Moreover, the outcome in assay [7], in assay [8], in assay [9], in assay [10], in [11] and in [12] was inactive. Moreover, the outcome in assay [13], in [14], in assay [15], in assay [16], in [17] and in assay [18] was inactive. The outcome in assay [19] and in [20] was inactive.
With `Nc1cc([N+](=O)[O-])ccc1Cl`, the result in [1], in [2], in assay [3], in assay [4], in [5] and in assay [6] was inactive. The outcome in assay [7], in assay [8], in assay [9], in assay [10], in assay [11] and in assay [12] was inactive. Also, the result in assay [13], in assay [14], in [15], in assay [16], in assay [17] and in [18] was inactive. Further, the result in assay [19] and in assay [20] was inactive.
